Tests used:
ETS1 [1] = biological target: T1, ETS1 (UniProt P14921); assay: ETS1 binding intensity (PBM fluorescence), ETS1 alone (arbitrary fluorescence units); higher = stronger binding; conditions: ETS1 concentration 1 nM; RUNX1 concentration 0 nM
T1 sequence: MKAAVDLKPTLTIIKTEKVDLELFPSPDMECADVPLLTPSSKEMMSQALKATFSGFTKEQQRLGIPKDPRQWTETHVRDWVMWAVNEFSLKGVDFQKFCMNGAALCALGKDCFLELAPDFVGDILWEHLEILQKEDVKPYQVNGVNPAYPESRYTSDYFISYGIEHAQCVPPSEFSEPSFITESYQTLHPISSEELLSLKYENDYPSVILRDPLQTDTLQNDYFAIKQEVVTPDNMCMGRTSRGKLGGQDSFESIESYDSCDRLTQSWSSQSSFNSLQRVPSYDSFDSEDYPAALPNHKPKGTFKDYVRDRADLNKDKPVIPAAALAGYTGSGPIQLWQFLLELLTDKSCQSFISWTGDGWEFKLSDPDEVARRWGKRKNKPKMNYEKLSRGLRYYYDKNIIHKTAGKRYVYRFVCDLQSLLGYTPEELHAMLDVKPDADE

ETS1 [2] = biological target: T1, ETS1; assay: ETS1 binding intensity (PBM fluorescence) in presence of RUNX1, normalised to ETS1-only experiment (arbitrary fluorescence units); higher = stronger binding; conditions: ETS1 concentration 1 nM; RUNX1 concentration 25 nM

Sequence | ETS1 binding intensity (ETS1 [1]) | ETS1 binding intensity (ETS1 [2])
TAGCAGGAAGCCGATTCGCCCTATATGCAACCACTT | 549 | 570
CTGCCTTGCTTTTCCGGTCGCCGCGGTCCTCTGCGC | 2130 | 2110
GTAAAAGGAAGTAAAGGCTTGGCCGGGCGCGGTGGC | 569 | 411
CTGTCAGGATGTTGGCTTGTGAGCCCACAATCCTCT | 413 | 451
TACTTAGAGGAAATGTGGCCTGTGGTCTTGTCTCAC | 617 | 977
TGGTCCACCCGGCGGAACTCGCGGTCCCGGCAGGCA | 520 | 397
AAAGAGAAAGGAAACAAAGTATAGCACCACAGTGAG | 475 | 554
AGGGAAGCGGCGGCGGAAGCCCCGCAGGAGGCCGGC | 806 | 932
CTCTTCTCAGGAAGGGGCTGTGGGATGTAGGATTCC | 638 | 610
GACTGCGCCGGACGCGCCAGCCCTGCGGGATGACGT | 650 | 801
GGCCTTCTGCCTACATCCTGCGGCGCCCGCGACCCG | 679 | 593
GCGCAAGGCGCTTCCTCCCCCGCAGCGCGAGCCCCA | 477 | 435
GGGGCGCTGCGCAGGAAGCCGCAGTCCCTCTGCGGA | 930 | 1210
TTACACCCAAGGGATGTTGTTTGTGGGGGGCGGGGT | 445 | 490
ATGCCAAGGGACTTCCCTCCACAACCGCCCCCAGCT | 642 | 529
AGATGGTGTGGCCGGATGGGGACCACATTGAAGAGA | 1090 | 1240
AAAACAACTTCCTTCCCCTCTCTCTCCACCACAGTC | 554 | 560
GGCCGGAAGCGCTCTCGTTGGCCCTGCGGCGCTGGA | 2120 | 2800
ATGACTTAGCAACATCCTGACAACCACTACATTGTC | 476 | 420
AAGCTTCCTGGCCCTTTAAAAATGGCGGTTCCGCAC | 519 | 714
ACGGACAGAATTTCCTCCCCCGTCACCACAGCGACC | 686 | 728
GTCAGGAAACACATAGTTGTGTTTAACCTCAGGAAA | 466 | 399
GAGAATGAAGAGGAAATGTGGGGACAGACAGAACTG | 1060 | 1170
CAGAGGCCCGGCCTCTTCCGCCACAACTCCGGCCCG | 492 | 356
GGAACGGAGGCGGAAGGGGCCCTGCGGCGACGACGT | 679 | 1070
TGCAGCCGCCGCGTCCGGTCCAGCCGCAGGGCCATG | 536 | 543
AGAAACGTCAATTTCCTGGCCACAGAATCCACTGCC | 608 | 501

Sequence | ETS1 binding intensity (ETS1 [1]) | ETS1 binding intensity (ETS1 [2])
AGGGCGCCGCTTCCGGGAGCCCGCAAGCGGCCTCCG | 606 | 715
AGCGCTTCCCCTTCCGCTGCCGCAGCCGCCGCCTCC | 498 | 466
ACCACCCCCCGTTTCCTCCGAAGTGGTTGGTGCCTT | 590 | 494
GGAGCGGCGGAAGGGAGCTTGCGGCGGGAGGCTGAA | 423 | 485
ACCAAACGTCACATCCGCGGTGCTGCTGTAATCCCA | 470 | 389
CAGTCAGACGGAAGCCCGGCTTCTGTGGTGCCTGCC | 459 | 473
TGCACACATGAGGAAGGGGTAAGTGGTTTTCCCTAC | 498 | 468
GAAACTTCTCAAGGAAATAGCTGTGGTAAACAATAC | 725 | 1730
CAGCCCTAGCGAGTTTCCTGCGGGGAAGGGCATTCC | 537 | 480
GTCCCCTCCCCAGGATGTGGCCACCCGCTAGAGCAT | 1030 | 1560
GTGGGTAGGGAGGAAGCTGTGAAACCACCTCCCCTC | 688 | 882
TGGGGTTTCCTGGGGAGAAACTTAGCCCTACCACAC | 527 | 485
TGCTGTTTCCTCTGCTGCCGAAGCGGTTTCTTCCAC | 443 | 400
GGGGCAGGAAACAGCGTCCTGCGCGGGTAGCCCCTG | 775 | 918
AACAGATCCTTCCTGGCCCCCACTAGCCACAGGTTT | 490 | 421
TAAATAGGAAGTCAGAGTTTACTGCCGAACCCACAG | 616 | 523
GACTGAGATTTCCTGCCAGCAACCACATGGCTTGTC | 512 | 577
CACCTGCCTTGCTTCCTGCGGTGCAACCAGCGGGAG | 444 | 520
CCATGCGCTGCTTCCTTCCACTTACCGCCCTCGCAC | 523 | 331
GACGCATAAACAGGAAGGCCTGCGGGAGGGCCCGCC | 855 | 948
TGGCTGGGCAGGAAGGCCTGTGGCTTACGGTTCCTG | 551 | 651
CGCCGGTCCCATATCCTTTCTGCGGGGTGAGCAGCA | 465 | 431
CAAAGCAACCCAAGGGGATGTGGTCACTGGGGTGAG | 413 | 1800
CCAGAATGCAGGAAGTGCTGTGGTTTGACTTTGTTT | 3550 | 9350
TAAACCCTGCTTCCTGTCCCTGCGCCCCACAAGGAG | 1290 | 1150
TTTAAGGGCGGAAAGGCTTTAGCCGCAAAATGGCTT | 547 | 2380
